Laboratory results: PubChem BioAssay (NCI)
About 83,000 compounds went through this panel and 20% of them were active in at least one assay; those are over-represented in the sample as a whole.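 Treatment: one concentration, 48 hours, 96-well format. Scoring: percent growth, with anything below 10 considered active.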 Activity calls are given as the source filed them.

tested on: MDA-MB-468 breast; test: NCI-60 one-dose screen, 48 h (100 = growth as untreated, 0 = no growth, -100 = all killed); details: 10 µM unless noted

**Q.** Which growth does the source give for `CC(O)C(F)(F)C(F)(F)C(F)(F)F` (centres undefined) here?
**A.** 96.4% (inactive)

**Q.** For `Cc1cc(NC(=O)C2c3ccccc3C(=O)N(CC(C)C)C2c2cccs2)no1` (centres undefined), which growth is on record?
**A.** -56.6% (active)

**Q.** With `O=S(=O)(O)C(Nc1ccccc1)c1ccccc1` (centres undefined) as the compound, how does the growth read?
**A.** 92.7% (inactive)

**Q.** Which growth does the source give for `CN(C)c1ccc2c(c1)OC(N)=C(C#N)C2c1ccc2c(c1)CCCN2C` (centres undefined) here?
**A.** 20.6% (inactive)

**Q.** With `COC1=C(c2ccccc2)C(=O)C(OC)=C(c2ccccc2)C1=O` as the compound, how does the growth read?
**A.** 43% (inactive)

**Q.** How did the growth turn out when `BrC/C=C/C[P+](c1ccccc1)(c1ccccc1)c1ccccc1` was run?
**A.** 3.78% (active)

**Q.** With `Cc1nc2c(c(N3CCCc4ccccc43)n1)CCC2` as the compound, how does the growth read?
**A.** 8.12% (active)

**Q.** How did the growth turn out when `Cc1cc(Nc2c3ccccc3nc3ccccc23)ccc1NS(C)(=O)=O` was run?
**A.** 23.6% (inactive)

**Q.** With `COc1ccc(Cn2cc3c(c2-c2ccccc2)CCc2cnoc2-3)cc1OC` as the compound, how does the growth read?
**A.** -9% (active)

**Q.** How did the growth turn out when `CCCCCC[C@@H](O)C/C=C\CCCCCCCC(=O)OCCOC` was run?
**A.** 104% (inactive)

**Q.** Which growth does the source give for `CN(C)CCOC(=O)Nc1ccc(Cc2ccc(NC(=O)OCCN(C)C)cc2)cc1` here?
**A.** 40.4% [100 µM] (inactive)

**Q.** `C#Cc1cccc(NC(=O)Nc2ccccc2NC(=O)CCl)c1` was tested. Which growth did it give?
**A.** -45.2% [8.25 µM] (active)

**Q.** `O=C1/C(=C/c2ccc(F)cc2)CN(C(=O)C(Cl)Cl)C/C1=C\c1ccc(F)cc1` was tested. Which growth did it give?
**A.** -47% (active)

**Q.** `CN1CCc2c(sc3ncnc(N/N=C/c4ccc(Cl)c(Cl)c4)c23)C1` was tested. Which growth did it give?
**A.** -26.6% (active)
